High-throughput results as filed in PubChem.
Hits are enriched below; roughly 2.7% of the tested compounds scored in any of these assays.
HepG2 viability: qHTS for Inhibitors of TGF-b: Cytotox Counterscreen; HepG2 CAGA-GFP viability, ATP luminescence, 18 h; Potency, µM (highest dose often 46.1 µM), most hits filed as cytotoxic; actives 0.76% (n = 410,000); AID 588856, 2011
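CellTiter-Glo luminescence gave cytotoxicity after 18 hours at 37 degrees C. The cells were HepG2 CAGA-GFP in 1% FBS DMEM, stimulated with 500 pg/mL TGF-beta after compound addition. %Activity was normalised to no-cell wells (complete cell-killing) and DMSO (no toxicity), and curves were fitted and classified.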
12-LOX inh: Primary qHTS assay for inhibitors of human arachidonate 12S-lipoxygenase (ALOX12): Round 2 | Polyunsaturated fatty acid lipoxygenase ALOX12 (Homo sapiens), P18054 | purified 12hLO, xylenol orange hydroperoxide absorbance | Potency, µM (highest dose often 108 µM), hits mostly inhibitors | actives 1.1% (n = 580,000) | AID 1671190, 2021
Target sequence (P18054 whole entry, looked up): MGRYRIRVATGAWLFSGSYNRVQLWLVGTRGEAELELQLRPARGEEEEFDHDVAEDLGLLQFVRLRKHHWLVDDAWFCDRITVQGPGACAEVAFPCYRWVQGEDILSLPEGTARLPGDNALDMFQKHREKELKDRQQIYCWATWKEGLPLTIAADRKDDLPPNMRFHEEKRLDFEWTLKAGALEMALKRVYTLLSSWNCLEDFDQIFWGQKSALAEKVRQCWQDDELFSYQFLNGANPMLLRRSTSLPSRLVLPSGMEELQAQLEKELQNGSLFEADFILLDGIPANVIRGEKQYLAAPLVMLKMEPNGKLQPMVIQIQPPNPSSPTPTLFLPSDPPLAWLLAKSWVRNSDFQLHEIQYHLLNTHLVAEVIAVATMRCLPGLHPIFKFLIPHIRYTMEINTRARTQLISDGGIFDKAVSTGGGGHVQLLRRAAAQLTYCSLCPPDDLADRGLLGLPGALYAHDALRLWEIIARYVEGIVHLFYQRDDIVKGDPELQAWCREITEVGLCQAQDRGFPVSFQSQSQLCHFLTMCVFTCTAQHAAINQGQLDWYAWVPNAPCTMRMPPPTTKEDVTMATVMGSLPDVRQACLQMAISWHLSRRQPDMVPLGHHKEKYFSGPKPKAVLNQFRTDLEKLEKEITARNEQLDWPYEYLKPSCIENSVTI
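Purified human 12hLO (150 nM final) in 25 mM Hepes, 0.01% Triton X-100, pH 7.0 was preincubated 15 min at room temperature with compound. Then 40 uM arachidonic acid was added, 30 min. Hydroperoxide was read by Fe-XO absorbance ratio 573/405 nm.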
TGFb SMAD3 inh: qHTS for Inhibitors of TGF-b; AID 588855, 2011; actives 1.2% (n = 410,000); HepG2 CAGA-GFP TGF-b/SMAD3 reporter, GFP fluorescence, 18 h; TGF-beta stimulated, 500 pg/mL final; Potency, µM (doses to about 46.1 µM), usual class: inhibitors; also: nearly all actives have a fitted effect of over 65% in size
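Smad-responsive CAGA-GFP expression was quantified in HEPG2 cells exposed to compounds and 500 pg/mL final TGF-beta for 18 h at 37 degrees C; unstimulated wells defined full inhibition.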
ATXN viability: Viability Counterscreen for Primary qHTS for Inhibitors of ATXN expression | AID 651635, 2014 | actives 0.49% (n = 400,000) | Potency, µM (top dose mostly 56.7 µM), actives largely listed as cytotoxic | S2 cells (HEK-293 line with an ATXN2-luciferase reporter) viability, CellTiter-Fluor protease fluorescence, 24 h; also: nearly all actives have a fitted effect of over 40% in size
ATXN2 expr inh: Primary qHTS for Inhibitors of ATXN expression; Potency, µM (top dose mostly 57 µM), usual class: inhibitors; HEK-293 ATXN2-luciferase reporter, luminescence, 24 h; actives 0.72% (n = 360,000); AID 1745845, 2022; also: nearly all actives have a fitted effect of over 55% in size
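qHTS (up to 57 uM final) was run with 24 h compound exposure of reporter cells at 37 °C. Each well was multiplexed: SteadyGlo luminescence measured ATXN2-luciferase expression after a fluorogenic Gly-Phe-AFC viability readout (25 uM final).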
Of the large screens only hits and unclear results are named; the others gave an inactive call; ! = not active in a repeat. Calls follow the shape of the dose curve; as a rule, active = well fitted curve in the direction sought with a large enough effect; inconclusive = small, poorly fitted or top-dose-only effect, or another doubt; inactive = no such curve, though single readings can be large; an effect the other way counts as inactive or inconclusive.

COc1ccc(-c2ccc(CN3C(C)C(=O)N(Cc4cn(CCC5OCCO5)nn4)CCS3(=O)=O)cc2)cc1 (stereo not given)	12-LOX inh 16µM (no result: ATXN viability)
O=C(O)CCn1cc(/C=C/C(=O)c2ccc(Cl)cc2)c(-c2ccc(Br)cc2)n1	HepG2 viability 15.8µM, 12-LOX inh inconclusive, TGFb SMAD3 inh inconclusive, ATXN2 expr inh inconclusive
CN(Cc1ccccc1)C(=O)CSc1ncnc2ccccc12	none (no result: HepG2 viability, TGFb SMAD3 inh, ATXN viability, ATXN2 expr inh)
CNC(=O)OCc1nc(SSC(C)(C)C)n(C)c1COC(=O)NC	TGFb SMAD3 inh 11.2µM, ATXN2 expr inh inconclusive (no result: ATXN viability)
CC(Cn1cccn1)NC(=O)N1CCN(Cc2cccs2)CC1 (stereo not given)	none (no result: HepG2 viability, TGFb SMAD3 inh, ATXN viability, ATXN2 expr inh)
O=C(c1ccccc1)C(CCC(CN1CCOCC1)C(=O)c1ccccc1)CN1CCOCC1 (stereo not given)	12-LOX inh inconclusive, TGFb SMAD3 inh inconclusive, ATXN2 expr inh 22.4µM (no result: ATXN viability)
O=C(CSc1nccc(-c2cccs2)n1)Nc1ccc(F)c(Cl)c1	TGFb SMAD3 inh 12.6µM (no result: ATXN2 expr inh)
CCn1c(=O)c([N+](=O)[O-])c(Cl)c2ccccc21	TGFb SMAD3 inh inconclusive, ATXN viability 35.5µM (no result: 12-LOX inh)
Cc1cc(NS(=O)(=O)c2ccc(NC(=S)NCc3ccccc3)cc2)no1	12-LOX inh 44.7µM
O=C(Cn1nc2ccccc2n1)N/N=C/c1cc([N+](=O)[O-])ccc1O	12-LOX inh inconclusive, ATXN viability inconclusive, ATXN2 expr inh 20µM
Cc1ccc(C)c(CN2CCC(CNC(=O)Nc3ccc(Cl)cc3)CC2)c1	none
Cn1c(=O)oc2cc(S(=O)(=O)Nc3ccc(Cl)cc3)ccc21	12-LOX inh inconclusive
N#Cc1cccc(S(=O)(=O)N2CCCCC2C(=O)N2CCCC2)c1 (stereo not given)	none (no result: HepG2 viability, TGFb SMAD3 inh, ATXN viability, ATXN2 expr inh)
Cc1cccc2sc(NNC(=O)c3ccc(S(=O)(=O)N4CCCC(C)C4)cc3)nc12 (stereo not given)	12-LOX inh inconclusive, TGFb SMAD3 inh 13µM, ATXN2 expr inh inconclusive
CC(C)(C)c1ccc(C(CNC(=O)c2cc(-c3cccs3)on2)N2CCOCC2)cc1 (stereo not given)	none (no result: HepG2 viability, TGFb SMAD3 inh, ATXN viability, ATXN2 expr inh)
O=C(NCc1ccccc1F)Nc1ccc2oc(C3CC3)nc2c1	none (no result: HepG2 viability, TGFb SMAD3 inh, ATXN viability, ATXN2 expr inh)
Cc1ccc2[nH]cc(C(c3ccccc3)c3cccs3)c2c1 (stereo not given)	HepG2 viability 15.8µM, TGFb SMAD3 inh 12.6µM, ATXN viability inconclusive, ATXN2 expr inh inconclusive
O=C(CSc1nnc2c(Cl)cc(C(F)(F)F)cn12)N(Cc1ccccc1)Cc1ccccc1	HepG2 viability 11µM
CNC(=O)c1sc(N2N=C3/C(=C/c4ccccc4)CCCC3C2c2ccccc2)nc1C (stereo not given)	ATXN2 expr inh 12.6µM (no result: ATXN viability)
O=C(CCCN1C(=O)/C(=C\c2cccc(Br)c2)SC1=S)Nc1cccnc1	TGFb SMAD3 inh 11µM, ATXN viability inconclusive, ATXN2 expr inh inconclusive
COCCN1CCC(CNC(C)=O)CC1	none (no result: HepG2 viability, TGFb SMAD3 inh, ATXN viability, ATXN2 expr inh)
CCCCNc1c(-c2cccc(-c3ccc(OC)cc3)c2)nc2ccc(C)cn12	TGFb SMAD3 inh inconclusive, ATXN viability inconclusive, ATXN2 expr inh inconclusive
CCOC(=O)C1=C(C2=CCCCC2)c2ccc(OC)cc2N(S(=O)(=O)C(F)(F)F)C1C(=O)OCC (stereo not given)	TGFb SMAD3 inh 14µM, ATXN viability inconclusive, ATXN2 expr inh inconclusive (no result: 12-LOX inh)
COc1ccc(CN2C[C@H]3CON(C)[C@H]3C[C@H]2c2ccc(-c3ccccc3)cc2)cc1	TGFb SMAD3 inh 11µM
COc1cccc(-c2ccc(-c3noc(-c4ccccc4OC)n3)c(OC)n2)c1	none (no result: HepG2 viability, TGFb SMAD3 inh, ATXN viability, ATXN2 expr inh)
Cc1cccc(C(=O)Nc2cccc(NC(=O)c3ccccc3)c2)c1	none
O=C(O)c1ccccc1-c1ccccc1C(=O)Nc1cccc(-c2nc3ccccc3o2)c1	12-LOX inh 11.2µM, ATXN viability inconclusive
COCCCN1C(=O)C(=O)/C(=C(/O)c2ccc(C)cc2)C1c1ccccc1 (stereo not given)	12-LOX inh 7.1µM
CCCc1cnc(NCCNCC(O)COc2ccc(Cl)c(Cl)c2)nc1 (stereo not given)	HepG2 viability 20µM, 12-LOX inh inconclusive, TGFb SMAD3 inh inconclusive, ATXN viability inconclusive, ATXN2 expr inh inconclusive
COc1cccc(-c2[nH]cnc2-c2ccccc2)c1OCCCn1ccnc1	none (no result: HepG2 viability, TGFb SMAD3 inh, ATXN viability, ATXN2 expr inh)
CCC(=O)Nc1cccc(NC(=S)NC(=O)c2ccccc2Cl)c1	none
COC(=O)c1ccc(/C=C2/SC(=S)N(CCCC(=O)Nc3ccccn3)C2=O)cc1	ATXN2 expr inh inconclusive
Cc1cc(C)c2c(c1)-c1c(ssc1=S)C(C)(C)N2C(=O)CSc1nncn1C	12-LOX inh inconclusive, TGFb SMAD3 inh 6.3µM, ATXN viability inconclusive, ATXN2 expr inh inconclusive
